The list is not random: actives were taken first. Their share in the collection is about 8.6%.
Lassa entry: Lassa virus entry inhibition | actives 4.1% (n = 18,000) | AID 720533 | Potency, µM (doses to about 49.2 µM), without a hit: at the top dose activity change, negative = inhibition, actives largely listed as inhibitors | Lassa virus pseudotyped entry inhibition, cell-based qHTS
MARV entry inh: blocks Marburg virus binding or cell entry; Marburg virus pseudotype entry/binding inhibition, cell-based; Potency, µM (series often up to 49.2 µM), for inactives: at the highest dose activity change, negative = inhibition, actives largely listed as inhibitors; actives 6.5% (n = 18,000)
Starred values were filed as active, the others as inactive; ? = inconclusive; . = not tested or not shown; ! = repeats disagree; [ ] = another dose, or the depositor's remark. Calls come from the whole dose curve; tested in HEK293 cells. % is set by controls: 0 for no effect and ±100 for the full control effect; potency is the fitted concentration of half-maximal effect.

SMILES	Lassa entry	MARV entry inh
COc1ccccc1N1C(=O)[C@@H]2CSCCS(=O)(=O)N2C1=O	1%	15%
NC(=NCCCCCCN=C(N)/N=C(\N)Nc1ccc(Cl)cc1)/N=C(\N)Nc1ccc(Cl)cc1	10µM*!	?
COC(=O)C12CC3=CCC4C(=O)N(c5ccccc5)C(=O)C4C3Cc3ccccc3[C@H]1CNC2=O (some centres undefined)	21%[8.59 µM]	5%[8.59 µM]
C[C@]12CCC3C(CC[C@]4(O)CC(O)CC[C@@]34C=O)[C@]1(O)CCC2C1=CC(=O)OC1 (some centres undefined)	11µM*	10µM*
O[C@H]1CN(CC2CCCCC2)[C@@H](c2ccccc2)C[C@H]1n1cc(C2CC2)nn1	-7%	?
C=CCN(C)CCCCCCOc1ccc(C(=O)c2ccc(Br)cc2)c(F)c1	?	4µM*
COC(=O)C1=C(C)N(CC2CC2)C(N(C)Cc2ccc(OC)cc2)=NC1c1ccccc1 (centres undefined)	8%[8.59 µM]	-14%[8.59 µM]
C=C(C)[C@]12C[C@@H](C)[C@@]34O[C@](Cc5ccccc5)(O[C@@H]1[C@@H]3C=C(COC(=O)Cc1ccc(O)c(OC)c1)C[C@]1(O)C(=O)C(C)=C[C@@H]41)O2	?	16µM*
CCCCCC(=O)N1C[C@@H](n2cc(-c3ccc(F)cc3)nn2)[C@H](O)C[C@H]1c1ccccc1	-15%	?
CN1CCC(C(=O)Nc2n[nH]c3nnc(-c4ccccc4)cc23)CC1	16%	?
CC(=O)OC[C@H]1O[C@@H](ON=C2C[C@@H](O)[C@@H](O)[C@@H]3[C@H]4C(=O)N(Cc5ccccc5)C(=O)[C@@H]4CC[C@@H]23)[C@H](OC(C)=O)[C@@H](OC(C)=O)[C@H]1OC(C)=O	21%[8.59 µM]	-9%[8.59 µM]
CCN1CCC[C@H]1CNC(=O)c1c(O)c(Cl)cc(Cl)c1OC	-2%	14%
C[C@]12CC[C@H]3[C@@H](CCC4=CC(=O)CC[C@@]43C)[C@@H]1CC[C@H]2O	-4%	5%
CC(C)C(=O)N[C@H]1CCCN1C(=O)C=Cc1ccccc1	13%[8.59 µM]	-22%[8.59 µM]
CC(CCN1CCCCc2nc(C)c(C)cc21)=NO[C@H](C)c1cn([C@H](CO)Cc2ccccc2)nn1	9%[8.59 µM]	?
COc1cc([C@@H]2c3cc4c(cc3C(O[C@@H]3O[C@@H]5CO[C@@H](C)O[C@H]5[C@H](O)[C@H]3O)C3COC(=O)[C@@H]32)OCO4)cc(OC)c1OP(=O)(O)O (some centres undefined)	3.2µM*	2.8µM*
O=C1c2c(O)ccc(O)c2C(=O)c2c(NCCNCCO)ccc(NCCNCCO)c21	0.32µM*	0.1µM*
CCCN(CCC)C(=O)C(CCC(=O)OCCCN1CCN(CCOC(=O)Cc2c(C)n(C(=O)c3ccc(Cl)cc3)c3ccc(OC)cc23)CC1)NC(=O)c1ccccc1 (centres undefined)	22µM*	14µM*
C#CCCCON=C1C[C@@H](O)[C@H](O)[C@H]2[C@@H]3C(=O)N(C4CCCCC4)C(=O)[C@@H]3CC[C@H]12	14%[8.59 µM]	?
CC(=O)[C@@]1(O)CC[C@H]2[C@@H]3CCC4=CC(=O)CC[C@]4(C)[C@H]3CC[C@@]21C	-30%	-6%
CCN1CCC(C(=O)Nc2n[nH]c3nnc(-c4cccc(F)c4F)cc23)CC1	.	-42%
COC(=O)C1=C(C)N(Cc2ccccc2)C(=O)NC1c1cccc(F)c1 (centres undefined)	9%[8.59 µM]	3%[8.59 µM]
COc1cc2ncn(-c3cc(OCCc4ccccc4)c(C(N)=O)s3)c2cc1OC	7.9µM*	?
C=C(Br)CO[C@@H]1C=C[C@@H](c2ccccc2)O[C@@H]1COC	33%[8.59 µM]	9%[8.59 µM]
CCCCCCN1C[C@H](O)[C@@H](n2cc(-c3ccc(F)cc3)nn2)C[C@H]1c1ccccc1	-27%	?
SMILES	Lassa entry	MARV entry inh
O=C1[C@H]2[C@@H]3[C@@H](O)[C@H](O)CC(=NOCc4ccccc4)[C@@H]3CC[C@H]2C(=O)N1C1CCCCC1	.	-14%[8.59 µM]
CCN1C(=O)[C@H]2[C@H]3C(=CC[C@@H]2C1=O)C1(OCCCO1)[C@@H]1O[C@H]1[C@H]3O	8%[8.59 µM]	68%[8.59 µM]
Cc1ccc(C#C[C@@H]2C=C[C@H](Oc3ccc4c(c3)OCO4)[C@@H](CO)O2)c(C)c1	2%[8.59 µM]	11%[8.59 µM]
CC(CCN1CCc2nc(-c3ccccc3)c(-c3ccccc3)cc2C1)=NOC[C@@H](O)COCc1ccco1	6%[8.59 µM]	24%[8.59 µM]
O=C1C(Nc2ccccc2)=CC(=O)c2ncccc21	11µM*	5.6µM*
CCCCCCC(=O)O[C@H]1CC[C@H]2[C@@H]3CC[C@H]4CC(=O)C=C(C)[C@]4(C)[C@H]3CC[C@]12C	?	19%
COC(=O)N[C@H](C(C(=O)OC)=C(C)NCc1ccccc1)c1cccc(C)c1	.	15%[8.59 µM]
CC(C)(C)NC[C@H](O)COc1cccc2[nH]c(C#N)cc12	-3%	-13%
Cc1ccc(S(=O)(=O)N2CCC(=O)N([C@H](COCc3cccc(C(F)(F)F)c3)Cc3ccccc3)CC2)cc1	?	11µM*
CC(CCN1CCCc2nc(C)c(C)cc21)=NO[C@H](C)c1cn([C@H](CO)Cc2ccccc2)nn1	1%[8.59 µM]	?
COc1cc2c(N3CCN(C(=O)Nc4ccc(OC(C)C)cc4)CC3)ncnc2cc1OCCCN1CCCCC1	?	8.9µM*
COc1cc(OC)cc(-c2sc3ccccc3c(=O)c2I)c1	?	18µM*
COc1cc(CN2CCOc3ccc(CN4CCC(Oc5cccnc5)CC4)cc3C2)ccc1F	-10%	?
CC1=C(O)C(=O)[C@H]2O[C@@H]2C1=O	11µM*	3%
CC1O[C@@H](OC2CC[C@@]3(C=O)C4CC[C@]5(C)C(C6=CC(=O)OC6)CC[C@@]5(O)C4CC[C@]3(O)C2)C(O)C(O)C1O (some centres undefined)	0.25µM*	0.2µM*
CC(=O)OC1CC2C(C)(C)C(O)CC[C@@]2(C)C2CC[C@@]3(C)C(c4ccoc4)OC(=O)C4OC43[C@]12C (some centres undefined)	-8%	?
O=C(/C=C/c1ccc(O)cc1)c1ccc(O)cc1O	9%	22%
C=C1C([C@@H](O)C[C@H](C)C2O[C@@]3(CCCCO3)CC[C@H]2C)OC2CC[C@@]3(CC[C@@H](/C=C/[C@@H](C)C4CC(C)=C[C@]5(O4)O[C@H](C[C@@](C)(O)C(=O)O)CCC5O)O3)OC2[C@@H]1O (some centres undefined)	1.1µM*	?
C=C1CN2C(=NC(c3ccccc3)C(C(=O)OC)=C2C)O1 (centres undefined)	-4%[8.59 µM]	0%[8.59 µM]
Cc1ccc(CN2C[C@H](Sc3ccccn3)C[C@H]2C(=O)Nc2ccc3sc(C)nc3c2)cc1	-13%	?
Nc1ccc(Cl)cc1	?	-1%[107 µM]
CCOC(=O)[C@@]1([C@@H](NC(=O)OC)c2cccc(F)c2)CCCC1=O	1%[8.59 µM]	-13%[8.59 µM]
CN(C)c1cc2c(Nc3ccc4nc(Cc5ccccc5)[nH]c4c3)ncnc2cn1	57%	91%
CCC(C)CN1C(=O)NC(c2ccccc2)C(C(=O)OC)=C1C (centres undefined)	.	-20%[8.59 µM]
C[C@H]1O[C@@H](O[C@H]2[C@@H](O)C[C@H](O[C@H]3[C@@H](O)C[C@H](O[C@H]4CC[C@]5(C)C6CC[C@]7(C)[C@@H](C8=CC(=O)OC8)CC[C@]7(O)C6CC[C@@H]5C4)O[C@@H]3C)O[C@@H]2C)C[C@H](O)[C@@H]1O (some centres undefined)	0.0025µM*	?
SMILES	Lassa entry	MARV entry inh
CC(=O)O[C@@H]1[C@@H](O)C2OC3C=C(C)C(=O)[C@@H](O)[C@]3(CO)C1(C)C21CO1 (some centres undefined)	0.56µM*	0.35µM*
COC(=O)CC=C[C@H](C)[C@@H](OCc1ccccc1Br)C(C)C	.	14%[8.59 µM]
COc1cc(/C=C/C(=O)O)cc(OC)c1OC	3%	2%
O=Nc1ccc(O)c2ncccc12	2.5µM*	4µM*
COc1ccc(Nc2ncc(-c3ccccc3)o2)cc1OC	.	-31%
Cc1c2c(c(O)c3c(O)cccc13)C(=O)O[C@H]2C1C(N(C)C)C(O)=C(C(N)=O)C(=O)[C@H]1O (some centres undefined)	-1%	8.9µM*
Oc1ccc(Nc2nc(-c3ccc(Cl)cc3)cs2)cc1	13µM*	?
CN1CCN(C2Cc3ccccc3Sc3ccc(S)cc32)CC1 (centres undefined)	?	13µM*
CC1CCC2(OC1)OC1CC3C4CC[C@@H]5CC(O)CC[C@@]5(C)C4CC(=O)[C@]3(C)C1C2C (some centres undefined)	6%	1%
N#CC(C#N)=Cc1ccc([N+](=O)[O-])c(O)c1	?	16µM*!
COC(=O)[C@H](CC(C)C)N(Cc1ccc(Br)cc1)S(=O)(=O)CCl	21%	-7%
OC[C@H]1O[C@@H](n2cnc3c(NCc4ccco4)ncnc32)[C@H](O)[C@@H]1O	?	13µM*

Bioassay records from PubChem BioAssay.
